Test results as given in ChEMBL document CHEMBL1157539, “Thousands of chemical starting points for antimalarial lead identification” (Nature, 2010).

Columns and labels:
Type in all cases: functional
Plasmodium falciparum [1] = assay: GSK_TCMDC: Inhibition of Plasmodium falciparum 3D7 in whole red blood cells, using parasite LDH activity as an index of growth. Test compounds present at 2uM
Plasmodium falciparum [2] = assay: GSK_TCMDC: Inhibition of Plasmodium falciparum Dd2 in whole red blood cells, using parasite LDH activity as an index of growth. Test compounds present at 2uM
HepG2 = assay: GSK_TCMDC: Percent inhibition of human HepG2 cell line. Test compounds present at 10uM.

| Compound | Inhibition (Plasmodium falciparum [1]) | Inhibition (Plasmodium falciparum [2]) | Inhibition (HepG2) |
| --- | --- | --- | --- |
| CC(C)(C)NCCN(Cc1ccc(-c2ccc(C(F)(F)F)cc2)cc1)C(=O)Cn1c(CCc2cccc(F)c2F)nc(=O)c2ccccc21 | 99% | 68% | 46% |
| FC(F)(F)c1ccc2c(C=Cc3ccncc3)c[nH]c2c1 | 98% | 76% | 0% |
| CCc1cc(NCc2ccncc2)nc(Nc2ccc(F)cc2)n1 | 92% | 17% | 8% |
| COc1ccc(C=C2SC(=N)N(c3ccccc3OC)C2=O)cc1 | 97% | 95% | 47% |
| O=C(Nc1ccc(Cl)cc1Cl)N[C@H]1CCN(CCCCCNC(=O)C2CC2c2ccc(Cl)c(Cl)c2)C1 (stereo not given in full) | 94% | 0% | 37% |
| Cc1ccc(-c2noc(=O)n2CC(=O)Nc2ccccc2-c2ccccc2)cc1 | 100% | 86% | 0% |
| Cc1cccc2nc(-c3ccc(-c4ccc(CN5CCOCC5)cc4)cc3)[nH]c12.O=C(O)C(F)(F)F | 92% | 86% | 29% |
| Cl.N=C(NCCc1ccccc1Cl)c1ccc2ccccc2c1 | 88% | 11% | 25% |
| Cc1ccc(Cn2ncc(N3CCCNCC3)c(Cl)c2=O)cc1NC(=O)Nc1ccc(-c2ccccc2)cc1 | 100% | 38% | 55% |
| CCN1CCC(N(Cc2ccc(-c3ccc(C(F)(F)F)cc3)o2)C(=O)Cn2c(CCc3cccc(F)c3F)nc(=O)c3ccccc32)CC1.O=C(O)C(O)C(O)C(=O)O | 91% | 88% | 45% |
